Screening data as filed in PubChem.
ELG1 repair inh: qHTS screen for small molecules that inhibit ELG1-dependent DNA repair in human embryonic kidney (HEK293T) cells expressing luciferase-tagged ELG1; hit rate 2.3% among 330,000; AID 504467, 2011; HEK293T ELG1-luciferase reporter, luminescence, 16 h; DNA damage induced by 5-fluorouridine; Potency, µM (highest dose often 46.1 µM), for the others: top-dose activity change, negative = inhibition, most hits filed as inhibitors; also: potency is read from the fitted curve at half-maximal effect; % is scaled to controls: 0 for no effect and ±100 for the full control effect; nearly all actives have a fitted effect of over 55% in size
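Luminescence from the luciferase reporter, measured 30 min after ONE-Glo reagent at room temperature, was the read-out. Beforehand, 2,000 cells per well were exposed for 16 hr at 37 °C to 5-fluorouridine together with compound or vehicle.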
Gal4-VP16 FLuc: VP16 counterscreen qHTS for inhibitors of ROR gamma transcriptional activity. AID 2546, 2010. hit rate 3.5% among 310,000. Potency, µM (series often up to 53.6 µM), for the others: at the top dose activity, negative = inhibition, hits mostly inhibitors. Drosophila S2 Gal4-VP16 UAS-luciferase, luminescence, 20 h;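 also: Gal4-VP16 expression switched on by copper sulfate through the metallothionein promoter; potency is read from the fitted curve at half-maximal effect; % is scaled to controls: 0 for no effect and ±100 for the full control effect; nearly all actives have a fitted effect of over 50% in size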
RORg inh: qHTS for inhibitors of ROR gamma transcriptional activity; Potency, µM (series often up to 53.6 µM), inactives show at the top dose activity change, negative = inhibition, actives largely listed as inhibitors; Drosophila S2 Gal4-RORgamma UAS-luciferase reporter, 20 h; AID 2551, 2010; hit rate 5.4% among 310,000; Nuclear receptor ROR-gamma (Mus musculus), P51450; also: potency is read from the fitted curve at half-maximal effect; % is scaled to controls: 0 for no effect and ±100 for the full control effect; nearly all actives have a fitted effect of over 60% in size
Target sequence (P51450 whole entry, looked up, the tested form may be a part): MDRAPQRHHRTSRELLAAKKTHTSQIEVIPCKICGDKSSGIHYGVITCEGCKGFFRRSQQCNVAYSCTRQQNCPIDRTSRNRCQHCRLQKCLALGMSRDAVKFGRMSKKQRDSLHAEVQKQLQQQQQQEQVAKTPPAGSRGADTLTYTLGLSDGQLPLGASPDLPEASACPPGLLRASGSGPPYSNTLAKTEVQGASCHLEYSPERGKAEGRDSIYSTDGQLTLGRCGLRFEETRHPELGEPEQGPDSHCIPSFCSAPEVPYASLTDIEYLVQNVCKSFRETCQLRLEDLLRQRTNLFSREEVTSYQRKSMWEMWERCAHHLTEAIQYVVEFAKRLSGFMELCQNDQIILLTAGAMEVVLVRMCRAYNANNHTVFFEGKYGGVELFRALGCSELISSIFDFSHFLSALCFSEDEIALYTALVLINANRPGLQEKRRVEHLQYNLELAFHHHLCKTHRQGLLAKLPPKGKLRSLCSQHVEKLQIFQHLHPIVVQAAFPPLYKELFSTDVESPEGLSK
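Stably transfected Drosophila Schneider cells are the test system, with ROR gamma fused to Gal4 and luciferase under UAS control; luminescence is read after 20 hr of 700 uM copper sulfate induction at ambient temperature.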
Giardia kill: Small Molecules that selectively kill Giardia lamblia: qHTS | Giardia lamblia trophozoite viability | activity change, % at 7.66 µM, hits read low | hit rate 0.15% among 340,000; in the data active = activity change below about -80%; inconclusive = between about -30% and that limit;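 also: parasites exposed to compound for two days anaerobically before the ATP read; % is scaled to controls: 0 for no effect and ±100 for the full control effect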
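ATP-content bioluminescence gauges trophozoite survival. Cells (100/well) receive compound and incubate anaerobically for 48 hrs at 37 deg C; detection reagent follows for 15-30 min at room temperature.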
BRCA1 expr act: qHTS Assay to Identify Small Molecule Activators of BRCA1 Expression; MCF7-BRCA1-FFLuc reporter, luminescence, 48 h; response scale: scaled: vehicle 0%, 10 µM genistein 100%; Potency, µM (doses to about 46.1 µM), for inactives: at the top dose activation, most hits filed as activators; hit rate 1.1% among 380,000; AID 624202, 2012; also: potency is read from the fitted curve at half-maximal effect; nearly all actives have a fitted effect of over 80% in size
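MCF7 cells carrying a BRCA1-firefly luciferase reporter (2000 cells/well, phenol-red free MEM) were attached for 2 h at 37 °C, then given compounds for 48 h. Luminescence was read 15 min after luciferase reagent; activity normalized to genistein (10 microM) and DMSO.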
p53 reactivation: qHTS assay for re-activators of p53 using a Luc reporter. Potency, µM (titrated, usually from 92.2 µM), for inactives: top-dose activity change, positive = activation, most hits filed as activators. hit rate 0.063% among 320,000. AID 504706, 2011. H1299 p53-A138V BP100-luciferase reporter, luminescence, 24 h; also: potency is read from the fitted curve at half-maximal effect; % of control where 0% means no effect; nearly all actives have a fitted effect of over 45% in size
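H1299 (p53-null), stable ts p53-A138V + BP100-Luc; 1000 cells/well, Opti-MEM/10% FBS; cpd 4 pt, 1:5; 24 h, 37 deg C, 5% CO2; detection reagent 10 min RT; luminescence.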
An asterisk follows results filed as active. Rows were chosen to be rich in hits. Some 7.6% of all compounds tested hit in one or more screens of this group. Unless noted, calls follow the shape of the dose curve; as a rule, active = well fitted curve in the direction sought with a large enough effect; inconclusive = small, poorly fitted or top-dose-only effect, or another doubt; inactive = no such curve, though single readings can be large; an effect the other way counts as inactive or inconclusive.

How did Cc1ccsc1/C=N\NC(=O)c1cc(C(C)(C)C)[nH]n1 do in these assays?
ELG1 repair inh: inconclusive; Gal4-VP16 FLuc: 20µM*; RORg inh: 10µM*; Giardia kill: 7; BRCA1 expr act: 5µM*; p53 reactivation: 4%

What do the screens show for `Cc1cc(NC(=O)CSc2nc3cc(Cl)ccc3o2)no1`?
ELG1 repair inh: 5%; Gal4-VP16 FLuc: -22%; RORg inh: 13µM*; Giardia kill: -6; BRCA1 expr act: 13%; p53 reactivation: 0%

How did Cc1cc(C(=O)NNC(=S)NCc2ccccc2)no1 do in these assays?
ELG1 repair inh: 3%; Giardia kill: -6; BRCA1 expr act: -7%

What do the screens show for `Cc1ccc(-n2ncc3c2CCCC3NC(=O)c2ocnc2C)cc1C` (configuration not stated)?
ELG1 repair inh: inconclusive; Gal4-VP16 FLuc: 7.1µM*; RORg inh: 21%; Giardia kill: 0; BRCA1 expr act: -37%; p53 reactivation: -3%

Results for COc1ccc(-c2csc(NC(=O)c3ccco3)n2)cc1 ?
ELG1 repair inh: inconclusive; Gal4-VP16 FLuc: 25%; RORg inh: inconclusive; Giardia kill: -15; BRCA1 expr act: inconclusive; p53 reactivation: inconclusive

How did Cc1ccc(C)c(NNC(=O)C(=O)NNc2cc(C)ccc2C)c1 do in these assays?
ELG1 repair inh: 1%; Gal4-VP16 FLuc: -1%; RORg inh: -4%; Giardia kill: 8; BRCA1 expr act: -18%; p53 reactivation: -2%

What do the screens show for `Cn1c(=O)n(C)c2cc(S(=O)(=O)Nc3cc(Cl)ccc3O)ccc21`?
ELG1 repair inh: -5%; Gal4-VP16 FLuc: -1%; RORg inh: 71%; Giardia kill: -15; BRCA1 expr act: -3%; p53 reactivation: -5%

How did Cc1cc(C(=O)N2CCN(S(=O)(=O)c3ccccc3C#N)CC2)c(C)o1 do in these assays?
ELG1 repair inh: -1%; Giardia kill: -4; BRCA1 expr act: -8%; p53 reactivation: -2%

What do the screens show for `COc1cc2ncnc(Nc3ccc(F)c(Cl)c3)c2cc1OCCCN1CCOCC1`?
Gal4-VP16 FLuc: 6%; RORg inh: -15%

What do the screens show for `Cc1ccc(/C=N/NC(=O)Cn2cnc3c2c(=O)n(C)c(=O)n3C)s1`?
ELG1 repair inh: -2%; Gal4-VP16 FLuc: 3%; RORg inh: -4%; Giardia kill: 2; BRCA1 expr act: -4%; p53 reactivation: -14%

How did CC(=O)Nc1ccc(NC(=O)CSc2nccn2Cc2ccccc2)cc1 do in these assays?
ELG1 repair inh: 21µM*; Gal4-VP16 FLuc: 4%; RORg inh: 18%; Giardia kill: 3; BRCA1 expr act: 1%; p53 reactivation: 8%

How did O=c1[nH]n(-c2ccc(Cl)cc2)c(=O)c(Cl)c1Cl do in these assays?
ELG1 repair inh: 25%; Gal4-VP16 FLuc: inconclusive; RORg inh: -85%; Giardia kill: 9; BRCA1 expr act: -9%; p53 reactivation: 29%

Results for S=C(Nc1ccccc1Cl)Nc1ccc(Cl)cc1Cl ?
ELG1 repair inh: 2%; Gal4-VP16 FLuc: 1%; RORg inh: -35%; Giardia kill: 35; BRCA1 expr act: -44%; p53 reactivation: 1%

What do the screens show for `CCCCCc1ccc(OCCOCCn2c[n+](C)c3ccccc32)c(CCCCC)c1`?
ELG1 repair inh: 7.3µM*; Gal4-VP16 FLuc: 16µM*; RORg inh: inconclusive; Giardia kill: 5; BRCA1 expr act: -79%; p53 reactivation: -8%

Results for Cc1ccc(-c2nnc(N3CCC(C)CC3)c3ccccc23)cc1C ?
ELG1 repair inh: inconclusive; Gal4-VP16 FLuc: 18µM*; RORg inh: 20µM*; Giardia kill: -6; BRCA1 expr act: -88%; p53 reactivation: -2%
